Hits are enriched below; roughly 1.2% of the tested compounds scored in any of these assays.
ABCB6 inh MLPCN: blocks the human ABCB6 transporter | K562-ABCB6 porphyrin accumulation, flow cytometry, 1 h; stronger effect = lower value | fluorescence ratio to DMSO, % at 10 µM | actives 0.19% (n = 360,000) | AID 602162;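 active = fluorescence ratio to DMSO below 75%, the collection mean minus 3 SD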;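 also: signal is porphyrin accumulated inside mitochondria; 100% equals median channel fluorescence of DMSO control wells; lower ratio means ABCB6 inhibition with less porphyrin fluorescence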
VLA-4 inh: inhibition in a human VLA-4 binding assay; inhibition, % (about 7 µM as worked out from the volumes in the protocol); VLA-4 expressing cells, ligand binding flow cytometry; actives 0.2% (n = 330,000); AID 2557; in the data active = inhibition above about 50%
SKN-1 block: inhibitors of C. elegans SKN-1; C. elegans VP596 Pgst-4::GFP/RFP ratio, acrylamide-induced, 24 h; inhibition, % at 21.8 µM; actives 0.49% (n = 360,000); AID 624304;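 active = interference check ratio from 0.5 to 1.5 plus GFP to RFP signal ratio inhibition reaching or exceeding a fixed threshold, cut at about 30% in these data, passing the limit was not always enough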
CR mimetic SO: yeast age-related superoxide inhibition as caloric restriction mimetic; S. cerevisiae aged cells, superoxide DHE fluorescence; stronger effect = lower value; superoxide response (% of plate mean), % at 10 µM; actives 0.18% (n = 330,000); AID 2690;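 active = superoxide response under a set limit, about three screen SD below normal, cut at about 65% in these data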;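 also: yeast aged for seven days with compound at 30 °C before DHE staining; 100% = average MFI of all compound-treated wells on the plate with controls excluded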
Platelet DG rel: modulates dense granule release in human platelets | human platelet-rich plasma, SFLLRN dense granule ATP release, luminescence | inhibition, %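 (compounds screened at 7.5 µM in platelet-rich plasma)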 | actives 0.22% (n = 300,000);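 active = mean replicate score, as percent of positive control, at or above 50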
Numbers without * were called inactive; . = not tested or not shown.

SMILES	ABCB6 inh MLPCN	VLA-4 inh	SKN-1 block	CR mimetic SO	Platelet DG rel
O=C(/C=C/c1ccccc1)Nc1ccc(CN2CCOCC2)cc1	101	6	65*	83	14
CC1N(O)C(c2ccc(Cl)cc2Cl)N(O)C1(C)C (stereo unspecified)	102	10	-8	99	68*
COc1ccc(NC(=S)NNC(=O)C2CC2c2ccc(C)cc2)cc1 (stereo unspecified)	99	7	3	108	3
COc1ccc(C(=O)NC(=S)NNC(=O)c2cnccn2)cc1	96	-3	-2	75	17
C=CCN1CCc2nc(N)sc2CC1	112	.	7	.	.
CCCCN1C(=O)C(CC(=O)NC2CCCCC2)CC(C(=O)N(C)C)=C1C (stereo unspecified)	92	.	-10	.	.
c1ccc(CSc2ccc(-c3ccco3)nn2)cc1	96	-1	36*	87	4
Cc1onc(-c2c(F)cccc2Cl)c1C(=O)Nc1nc2ccccc2[nH]1	108	1	42*	91	-6
O=C(NCC(=O)N(Cc1cccs1)C(C(=O)NC1CCCCC1)c1ccncc1)c1ccco1 (stereo unspecified)	91	-21	42*	100	-3
CCOc1ccc(S(=O)(=O)NCCC(=O)N2CCCN(C)CC2)cc1	99	13	10	123	51*
COCCN(C(=O)COC(=O)CCc1nc2ccccc2s1)c1c(N)n(Cc2ccccc2)c(=O)[nH]c1=O	94	11	20	110	52*
CCOC(=O)C(Cc1cc(C(C)=O)ccc1OCC)C(=O)OCC	92	21	38*	94	-3
O=C(c1ccccc1)c1c[nH]c2cc3c(cc2c1=O)OCCO3	102	5	47*	91	5
COc1ccc2cc(C3CC=C(CO)CN3S(=O)(=O)c3ccccc3[N+](=O)[O-])n(C(=O)OC(C)(C)C)c2c1 (stereo unspecified)	.	.	-4	.	.
Cc1ccc(C(=O)Nc2ncc([N+](=O)[O-])s2)cc1	98	-5	37*	100	26
Cc1cc(C)n(CC(O)Cn2c(C)c(C)c3ccccc32)n1 (stereo unspecified)	389	-19	63*	80	2
O=C1NCCC12C(=O)Nc1ccccc12 (stereo unspecified)	104	0	16	98	4
COc1ccc(-c2cc(C(F)(F)F)n3ncc(C(=O)NCC4CCCO4)c3n2)cc1OC (stereo unspecified)	64*	10	-20	97	2
N/C(=N\N=C\c1ccc(O)cc1)c1nonc1N	105	4	3	100	65*
CCCOc1ccc(N2C(=O)CC(SC(=NCC)NCC)C2=O)cc1 (stereo unspecified)	98	16	1	113	9
COc1ccc(Cc2c(C3CCCCC3)nc3c(Cl)cc(C(F)(F)F)cn23)c(C)c1	110	.	1	.	.
O=C(Nc1ccc(C(=O)N2CCCC2)cc1)c1ccccc1Br	100	-3	-17	90	-9
O=C1NC[C@H](CCCCN2CCN(CC3CCCCC3)C(=O)C2=O)N(CCc2ccccc2)C1=O	103	.	-8	.	.
O=C(CN(Cc1ccco1)C(=O)CNS(=O)(=O)c1ccc(Cl)cc1)NCC1CCCO1 (stereo unspecified)	98	4	-10	98	-2
O=C1CCC(OCc2ccccc2)CCN1[C@H](CSc1ccccc1)Cc1ccccc1 (stereo partly specified)	99	.	5	.	.
SMILES	ABCB6 inh MLPCN	VLA-4 inh	SKN-1 block	CR mimetic SO	Platelet DG rel
CCCCCCCCN1C(=O)[C@H](CC(=O)N2CCN(C(=O)C3CC3)CC2)C[C@@]2(C(=O)OCC)CCCC=C12	95	.	-3	.	.
Cc1cccc(N=C2NC(=O)/C(=C/c3cccn3C)S2)c1C	99	-5	41*	114	-9
CC1C(=O)N2CCCc3cc(S(=O)(=O)Nc4ccccc4F)cc1c32 (stereo unspecified)	93	1	-8	99	-3
Fc1ccc(-c2csc(-c3ccncc3)n2)cc1	100	0	70*	97	6
O=C(NCc1ccc(Cl)cc1)c1ccc(-c2ccc(F)c(F)c2)c2ccoc12	98	.	36*	.	.
Cc1cnc(NC(=O)CN2CCN(c3ccccn3)CC2)s1	81	0	-23	114	-2
CC1(Cc2ccc(Cl)cc2)C(=O)Nc2ccc(-c3cccnc3)cc21 (stereo unspecified)	90	.	39*	.	.
CC1CCN(c2ccc3nnc(CCC(=O)N4CCN(c5ccc(F)cc5)CC4)n3n2)CC1	96	-2	0	102	2
COc1ccccc1C1CC(c2cccc(NS(C)(=O)=O)c2)=NN1S(=O)(=O)c1ccccc1 (stereo unspecified)	253	-40	37*	102	0
COc1cccc(-c2nn(-c3ccccc3)cc2C(=O)O)c1	96	2	2	112	62*

Screens from PubChem BioAssay.
